# Data from PubChem BioAssay (Tox21).
# A number with no mark means an inactive call. Records with an inconclusive call do not appear. Where a call stands in place of a potency, no number is given. Calls of active or inactive are those of the source. Unless noted, the call rests on the fitted dose curve; in most records, active means well fitted curve in the direction sought with a large enough effect in the repeat runs; inconclusive means weak or mixed curves; inactive means no such curve, though single readings can be large; an effect the other way counts as inactive or inconclusive.
# Key:
# [1] = qHTS assay to identify small molecule agonists of the hypoxia (HIF-1) signaling pathway (AID 1224846; active means well fitted activation curve with a large enough effect in the signal ratio in the repeat runs, not every such curve was filed as active; the % refers to the signal ratio)
# Procedure, shortened: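 Measured by blue/green FRET after loading CCF4-AM: beta-lactamase expressed from a hypoxia response element in ME-180 cells. Test agents were delivered in DMSO and left 17 hrs; cells had been plated 5 hrs earlier in low-serum (0.5% dialyzed FBS) medium.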
# [2] = qHTS assay to identify small molecule antagonists of the estrogen related receptor (ERR) signaling pathway from Tox21 library (AID 1224848); further: nearly all actives have a fitted effect of over 50% in size; further: potency means the concentration at half of the fitted maximal effect
# Procedure, shortened: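 Reading was by luminescence 30 min after ONE-Glo addition. Before that, ERR cells at 2,000 per well had rested 6 h at 37 C/5% CO2 and then received pin-tooled compounds in DMSO for 18 h at 37 C.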
# [3] = qHTS assay to identify small molecule agonists of the estrogen related receptor (ERR) signaling pathway from Tox21 library (AID 1224849; calls by dose curve; further: nearly all actives have a fitted effect of over 15% in size); conditions: ERR reporter cell line, ONE-Glo luciferase, 18 h; at 92.4 µM (top of the series) unless noted
# Procedure, shortened: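 We plated ERR reporter cells, waited 6 h, added compounds in DMSO by pin tool and incubated them 18 h at 37 C. ONE-Glo was then added and luminescence read after 30 min.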
# [4] = qHTS RealTime-Glo MT Cell Viability Assay in HepG2 cells - 24 hour (AID 1224867); further: nearly all actives have a fitted effect of over 50% in size; further: potency means the concentration at half of the fitted maximal effect
# Procedure, shortened: (§1)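 HepG2 cells were seeded at 600 cells/well together with NanoLuc luciferase and a cell-permeant prosubstrate, preincubated 5 h at 37 C/5% CO2, then pin-dosed with compounds in DMSO. Nonlytic luminescence from viable cells was read at each time point.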
# [5] = qHTS RealTime-Glo MT Cell Viability Assay in HEK293 cells - 32 hour (AID 1224868); further: nearly all actives have a fitted effect of over 50% in size; further: potency means the concentration at half of the fitted maximal effect
# Procedure, shortened: (§2)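 HEK293 cells were seeded at 600 cells/well together with NanoLuc luciferase and cell-permeant prosubstrate, preincubated 5 h at 37 C/5% CO2, then given compound in DMSO by pintool. Luminescence from viable-cell prosubstrate reduction was read repeatedly over 40 h.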
# [6] = A CellTox Green Cytotoxicity Assay to monitor cytotoxicity in HEK293 cells - 0 hour (AID 1224869); further: nearly all actives have a fitted effect of over 50% in size
# Procedure, shortened: (§3)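 Each value comes from one timepoint of a single continuous run in which HEK293 cells with CellTox Green were exposed to compound for up to 40 h at 37 C, dye fluorescence rising with cell death.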
# [7] = qHTS RealTime-Glo MT Cell Viability Assay in HepG2 cells - 40 hour (AID 1224870); further: nearly all actives have a fitted effect of over 50% in size; further: potency means the concentration at half of the fitted maximal effect
# Procedure, shortened: (§4)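 Real-time viability: cells seeded at 600 per well together with NanoLuc and cell-permeant prosubstrate, compounds added after 5 h incubation. Luminescence tracked at 0, 8, 16, 24, 32 and 40 h of exposure.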
# [8] = A CellTox Green Cytotoxicity Assay to monitor cytotoxicity in HEK293 cells - 40 hour (AID 1224871); further: nearly all actives have a fitted effect of over 45% in size; further: potency means the concentration at half of the fitted maximal effect
# Procedure, shortened: as §3
# [9] = qHTS RealTime-Glo MT Cell Viability Assay in HEK293 cells - 16 hour (AID 1224872); further: nearly all actives have a fitted effect of over 50% in size; further: potency means the concentration at half of the fitted maximal effect
# Procedure, shortened: as §2
# [10] = qHTS RealTime-Glo MT Cell Viability Assay in HepG2 cells - 8 hour (AID 1224873); further: nearly all actives have a fitted effect of over 55% in size
# Procedure, shortened: as §4
# [11] = qHTS RealTime-Glo MT Cell Viability Assay in HEK293 cells - 40 hour (AID 1224874); conditions: RealTime-Glo luminescence; max response: hits give low values; further: nearly all actives have a fitted effect of over 50% in size; further: potency means the concentration at half of the fitted maximal effect
# Procedure, shortened: (§5)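 qHTS format; HEK293 cells with NanoLuc/prosubstrate reagent, 37 C/5% CO2 for 5 h pre-dosing; compounds 23 nL in DMSO; luminescence at each time point reflects viable cells.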
# [12] = A CellTox Green Cytotoxicity Assay to monitor cytotoxicity in HEK293 cells - 24 hour (AID 1224875); further: nearly all actives have a fitted effect of over 45% in size; further: potency means the concentration at half of the fitted maximal effect
# Procedure, shortened: as §3
# [13] = qHTS RealTime-Glo MT Cell Viability Assay in HepG2 cells - 32 hour (AID 1224877); further: nearly all actives have a fitted effect of over 55% in size
# Procedure, shortened: as §1
# [14] = A CellTox Green Cytotoxicity Assay to monitor cytotoxicity in HepG2 cells - 24 hour (AID 1224878); further: nearly all actives have a fitted effect of over 45% in size; further: potency means the concentration at half of the fitted maximal effect
# Procedure, shortened: (§6)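 Continuous culture of HepG2 cells with a membrane-impermeant DNA dye; rising fluorescence marks dead cells. Compound exposure lasted up to 40 h at 37 C, with reads every 8 h from 0 h.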
# [15] = A CellTox Green Cytotoxicity Assay to monitor cytotoxicity in HepG2 cells - 40 hour (AID 1224879); further: nearly all actives have a fitted effect of over 40% in size; further: potency means the concentration at half of the fitted maximal effect
# Procedure, shortened: as §6
# [16] = qHTS RealTime-Glo MT Cell Viability Assay in HEK293 cells - 0 hour (AID 1224880); further: top concentration of the series differs between compounds; nearly all actives have a fitted effect of over 45% in size
# Procedure, shortened: as §5
# [17] = A CellTox Green Cytotoxicity Assay to monitor cytotoxicity in HEK293 cells - 32 hour (AID 1224881); further: nearly all actives have a fitted effect of over 40% in size; further: potency means the concentration at half of the fitted maximal effect
# Procedure, shortened: as §3
# [18] = A CellTox Green Cytotoxicity Assay to monitor cytotoxicity in HepG2 cells - 0 hour (AID 1224882); further: nearly all actives have a fitted effect of over 35% in size
# Procedure, shortened: as §6
# [19] = qHTS assay to identify small molecule agonists of H2AX - cell viability counter screen (AID 1224847; calls by dose curve; further: top concentration of the series differs between compounds; nearly all actives have a fitted effect of over 30% in size)
# Procedure, shortened: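 Quantitative HTS viability measurement: CHO-K1 wild-type cells in serum (10% FBS) medium, short 3 hr drug exposure at 37C with 0.76% DMSO, CellTiter-Glo luminescent detection.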
# [20] = A CellTox Green Cytotoxicity Assay to monitor cytotoxicity in HepG2 cells - 16 hour (AID 1224876); further: nearly all actives have a fitted effect of over 45% in size; further: potency means the concentration at half of the fitted maximal effect
# Procedure, shortened: as §6
smiles,measurement,setting,value
CC(C)CCOCCC(C)C,outcome,[1],inactive
same,Potency,[2],inactive
same,"activity change, positive = activation",[3],-1.03%
same,Potency,[4],inactive
same,Potency,[5],inactive
same,Potency,[6],inactive
same,Potency,[7],inactive
same,Potency,[8],inactive
same,Potency,[9],inactive
same,Potency,[10],inactive
same,max response,[11],7.57%
same,Potency,[12],inactive
same,Potency,[13],inactive
same,Potency,[14],inactive
same,Potency,[15],inactive
same,Potency,[16],inactive
same,Potency,[17],inactive
same,Potency,[18],inactive
COc1cccc(OC)c1O,outcome,[1],inactive
same,Potency,[19],inactive
same,Potency,[4],inactive
same,Potency,[5],inactive
same,Potency,[8],inactive
same,Potency,[9],inactive
same,Potency,[10],inactive
same,max response,[11],8.86%
same,Potency,[12],inactive
same,Potency,[20],inactive
same,Potency,[13],inactive
same,Potency,[14],inactive
same,Potency,[15],inactive
same,Potency,[16],inactive
same,Potency,[17],inactive
same,Potency,[18],inactive
C[C@]12CC[C@H]3C(=CCc4cc(O)ccc43)[C@@H]1CCC2=O,outcome,[1],inactive
same,Potency,[2],61.1 µM (active)
same,"activity change, positive = activation",[3],-51.5%
same,Potency,[5],49 µM (active)
same,Potency,[6],inactive
same,Potency,[7],inactive
same,Potency,[8],inactive
same,Potency,[11],43.6 µM (active)
same,Potency,[12],inactive
same,Potency,[20],inactive
same,Potency,[13],inactive
same,Potency,[14],inactive
same,Potency,[16],inactive
same,Potency,[18],inactive
CCN(CC)CCOc1ccc(C(O)(Cc2ccc(Cl)cc2)c2ccc(C)cc2)cc1 (stereo unspecified),outcome,[1],inactive
same,Potency,[2],29.8 µM (active)
same,"activity change, positive = activation",[3],-61% [at 42.5 µM]
same,Potency,[4],23.9 µM (active)
same,Potency,[5],16.9 µM (active)
same,Potency,[6],inactive
same,Potency,[7],15.1 µM (active)
same,Potency,[8],23.9 µM (active)
same,Potency,[9],21.3 µM (active)
same,Potency,[11],10.7 µM (active)
same,Potency,[12],23.9 µM (active)
same,Potency,[20],23.9 µM (active)
same,Potency,[14],21.3 µM (active)
same,Potency,[15],15.1 µM (active)
same,Potency,[16],inactive
same,Potency,[17],23.9 µM (active)
CCc1c(Br)c(Br)c(Br)c(Br)c1Br,outcome,[1],inactive
same,Potency,[2],inactive
same,"activity change, positive = activation",[3],-5.33%
same,Potency,[4],inactive
same,Potency,[5],inactive
same,Potency,[7],inactive
same,Potency,[8],inactive
same,Potency,[9],inactive
same,Potency,[10],inactive
same,max response,[11],4.82%
same,Potency,[12],inactive
same,Potency,[20],inactive
same,Potency,[13],inactive
same,Potency,[14],inactive
same,Potency,[15],inactive
same,Potency,[16],inactive
same,Potency,[17],inactive
same,Potency,[18],inactive
Oc1cc2ccccc2cc1O,outcome,[1],inactive
same,Potency,[19],inactive
same,Potency,[4],inactive
same,Potency,[6],inactive
same,Potency,[7],inactive
same,Potency,[10],inactive
same,Potency,[20],inactive
same,Potency,[14],inactive
same,Potency,[15],inactive
same,Potency,[18],inactive
O=C(O)c1cccc(Cl)n1,outcome,[1],inactive
same,Potency,[19],inactive
same,Potency,[4],inactive
same,Potency,[5],inactive
same,Potency,[7],inactive
same,Potency,[9],inactive
same,max response,[11],7.12%
same,Potency,[13],inactive
same,Potency,[14],inactive
same,Potency,[16],inactive
same,Potency,[18],inactive
C=C(C)CCCC,outcome,[1],inactive
same,Potency,[2],inactive
same,"activity change, positive = activation",[3],6.79%
same,Potency,[4],inactive
same,Potency,[5],inactive
same,Potency,[6],inactive
same,Potency,[7],inactive
same,Potency,[8],inactive
same,Potency,[9],inactive
same,Potency,[10],inactive
same,max response,[11],3.81%
same,Potency,[12],inactive
same,Potency,[20],inactive
same,Potency,[13],inactive
same,Potency,[14],inactive
same,Potency,[15],inactive
same,Potency,[16],inactive
same,Potency,[17],inactive
same,Potency,[18],inactive
CN(C)CCCN1c2ccccc2Sc2ccc(C(F)(F)F)cc21,outcome,[1],inactive
same,Potency,[19],inactive
same,Potency,[5],21.3 µM (active)
same,Potency,[6],inactive
same,Potency,[8],26.8 µM (active)
same,Potency,[9],19 µM (active)
same,Potency,[11],23.9 µM (active)
same,Potency,[20],23.9 µM (active)
same,Potency,[14],23.9 µM (active)
same,Potency,[15],23.9 µM (active)
same,Potency,[17],23.9 µM (active)
same,Potency,[18],inactive
C=CC(=O)OCCC#N,outcome,[1],inactive
same,Potency,[2],inactive
same,"activity change, positive = activation",[3],47% (active)
same,Potency,[4],inactive
same,Potency,[6],inactive
same,Potency,[7],inactive
same,Potency,[9],inactive
same,Potency,[10],inactive
same,Potency,[12],inactive
same,Potency,[20],inactive
same,Potency,[14],inactive
same,Potency,[15],inactive
same,Potency,[16],inactive
same,Potency,[17],inactive
same,Potency,[18],inactive
CCOC(=O)CC(C)O (stereo unspecified),outcome,[1],inactive
same,Potency,[2],inactive
same,"activity change, positive = activation",[3],-9.04%
same,Potency,[4],inactive
same,Potency,[5],inactive
same,Potency,[7],inactive
same,Potency,[8],inactive
same,Potency,[9],inactive
same,Potency,[10],inactive
same,max response,[11],5.55%
same,Potency,[12],inactive
same,Potency,[20],inactive
same,Potency,[13],inactive
same,Potency,[14],inactive
same,Potency,[15],inactive
same,Potency,[16],inactive
same,Potency,[17],inactive
same,Potency,[18],inactive
C(=C/c1ccccc1)/c1ccccc1,outcome,[1],inactive
same,Potency,[2],inactive
same,"activity change, positive = activation",[3],2.16%
same,Potency,[4],inactive
same,Potency,[5],inactive
same,Potency,[6],inactive
same,Potency,[7],inactive
same,Potency,[9],inactive
same,Potency,[20],inactive
same,Potency,[13],inactive
same,Potency,[14],inactive
same,Potency,[15],inactive
same,Potency,[16],inactive
same,Potency,[18],inactive
